# Assay results: the antibiotic and cytotoxicity screens of Wong et al. (2023)
# Screen size: about 39,000 compounds; about 3,300 (8.5%) were called active. For the sample, actives were picked, then their nearest neighbours and some compounds at random.
# Test system: HepG2
# Assay: cytotoxicity call (relative viability < 0.9)
# Details: 10 µM
row,SMILES,cytotoxicity call
1,COc1ccccc1CNC(=O)C[C@H]1C[C@H]2c3cc(NC(=O)Cc4ccncc4)ccc3O[C@H]2[C@@H](CO)O1,inactive
2,CC(C)NC(=O)N(C)C[C@H]1Oc2c(NC(=O)Nc3ccc4c(c3)OCO4)cccc2C(=O)N([C@H](C)CO)C[C@H]1C,inactive
3,C[C@@H]1CCCCO[C@H](CN(C)C(=O)c2ccccc2)[C@@H](C)CN([C@@H](C)CO)C(=O)c2cc(NC(=O)Nc3ccc4c(c3)OCO4)ccc2O1,inactive
4,COc1ccc(CN(C)C[C@@H]2OCCCC[C@@H](C)Oc3ccc(NS(=O)(=O)c4ccc(F)cc4)cc3C(=O)N([C@H](C)CO)C[C@H]2C)cc1,inactive
5,C[C@@H]1CN([C@H](C)CO)C(=O)c2cc(NC(=O)CCC(F)(F)F)ccc2O[C@@H](C)CCCCO[C@@H]1CN(C)Cc1ccc(Cl)c(Cl)c1,active
6,C[C@@H]1CCCCO[C@H](CN(C)Cc2ccc(C(F)(F)F)cc2)[C@@H](C)CN([C@@H](C)CO)C(=O)c2cc(NS(=O)(=O)c3ccccc3)ccc2O1,inactive
7,COc1ccc(S(=O)(=O)Nc2ccc3c(c2)C(=O)N([C@H](C)CO)C[C@H](C)[C@@H](CN(C)Cc2ccc(-c4ccccc4)cc2)O3)cc1,inactive
8,OCc1ccc(-c2cccs2)cc1,inactive
9,C[C@H]1CN([C@@H](C)CO)C(=O)c2cc(NC(=O)Nc3ccc(C(F)(F)F)cc3)ccc2O[C@H]1CN(C)C(=O)NC1CCCCC1,inactive
10,C[C@@H]1CN([C@@H](C)CO)C(=O)c2cc(C#Cc3ccncc3)cnc2O[C@@H]1CN(C)S(=O)(=O)c1ccccc1F,inactive
11,O=C(C[C@@H]1CC[C@@H]2[C@H](COC[C@H](O)CN2Cc2cc(F)ccc2F)O1)N[C@@H]1CCN(Cc2ccccc2)C1,inactive
12,C[C@@H]1CN([C@H](C)CO)C(=O)c2cc(NC(=O)c3ccccc3)ccc2O[C@@H](C)CCCCO[C@H]1CN(C)Cc1ccc(C(F)(F)F)cc1,inactive
13,CCC[C@@H](O)C#Cc1cnc2c(c1)C(=O)N([C@H](C)CO)C[C@H](C)[C@H](CN(C)S(=O)(=O)c1cccs1)O2,inactive
14,Cc1ccc(CN)s1,inactive
15,CC/C(=C\C(=N\O)C(N)=O)[C@@H](C)[N+](=O)[O-],inactive
16,O=c1cc[nH]c(C(F)(F)F)n1,inactive
17,C[C@@H]1CN([C@H](C)CO)C(=O)c2cc(NC(=O)NC3CCCCC3)ccc2O[C@@H](C)CCCCO[C@H]1CN(C)S(=O)(=O)c1ccc(F)cc1,inactive
18,CC(C)CC#Cc1cnc2c(c1)C(=O)N([C@@H](C)CO)C[C@@H](C)[C@@H](CN(C)C(=O)CN1CCOCC1)O2,inactive
19,C[C@H]1CN([C@@H](C)CO)C(=O)Cc2cc(NC(=O)Nc3ccc(F)cc3)ccc2O[C@H]1CN(C)Cc1ccc(-c2ccccc2)cc1,active
20,Cc1ccc(S(=O)(=O)Nc2ccc3c(c2)C(=O)N([C@@H](C)CO)C[C@H](C)[C@@H](CN(C)C(=O)Nc2ccc4c(c2)OCO4)OCCCC[C@@H](C)O3)cc1,inactive

row,SMILES,cytotoxicity call
1,C[C@H](CO)N1C[C@H](C)[C@@H](CN(C)Cc2ccc(-c3ccccc3)cc2)Oc2ccc(NS(=O)(=O)c3ccc(F)cc3)cc2CC1=O,active
2,COc1ccc(S(=O)(=O)Nc2ccc3c(c2)CC(=O)N([C@@H](C)CO)C[C@@H](C)[C@@H](CN(C)S(=O)(=O)c2ccccc2)O3)cc1,inactive
3,C[C@@H]1CN([C@@H](C)CO)C(=O)Cc2cc(NC(=O)Nc3ccc4c(c3)OCO4)ccc2O[C@@H]1CN(C)Cc1ccc(-c2ccccc2)cc1,inactive
4,COc1ccc(CCN(C)CCCOc2ccc(S(=O)(=O)c3c(C(C)C)c4ccccc4n3C)cc2)cc1OC,active
5,Cc1noc(C)c1S(=O)(=O)Nc1ccc2c(c1)C(=O)N([C@H](C)CO)C[C@@H](C)[C@@H](CN(C)Cc1ccc(-c3ccccc3)cc1)O2,inactive
6,N=C(N)NCCNS(=O)(=O)c1cccc2cnccc12,active
7,COc1ccccc1CNS(C)(=O)=O,inactive
8,C[C@H](CO)N1C[C@H](C)[C@H](CN(C)S(C)(=O)=O)Oc2ccc(NS(=O)(=O)c3ccccc3)cc2C1=O,inactive
9,O=C(O)CNC(=O)C(=O)O,active
10,COc1ccc(NC(=O)Nc2ccc3c(c2)C(=O)N([C@@H](C)CO)C[C@@H](C)[C@H](CN(C)S(C)(=O)=O)O3)cc1,inactive
11,C[C@H]1CCCCO[C@@H](CN(C)CC2CCCCC2)[C@@H](C)CN([C@@H](C)CO)C(=O)c2cc(NC(=O)Nc3ccc4c(c3)OCO4)ccc2O1,active
12,COc1ccc(S(=O)(=O)N(C)C[C@H]2OCCCC[C@H](C)Oc3ccc(NS(=O)(=O)c4ccc(Cl)cc4)cc3C(=O)N([C@@H](C)CO)C[C@H]2C)cc1,inactive
13,C[C@@H]1CN([C@@H](C)CO)C(=O)c2cc(NC(=O)Nc3ccc(C(F)(F)F)cc3)ccc2O[C@@H](C)CCCCO[C@@H]1CN(C)C(=O)Nc1cccc2ccccc12,inactive
14,COc1ccccc1-c1cnc2c(c1)C(=O)N([C@H](C)CO)C[C@@H](C)[C@@H](CN(C)C(=O)c1ccncc1)O2,inactive
15,C[C@@H]1CN([C@@H](C)CO)S(=O)(=O)c2ccc(C#CC3CC3)cc2O[C@H]1CN(C)Cc1ccc(F)cc1,inactive
16,COCC(=O)N1[C@@H]2c3ccc(C4=CCCCC4)c(=O)n3C[C@@H]2[C@@H](CO)[C@@H]1C(=O)N1CCOCC1,inactive
17,CC(C)NC(=O)N(C)C[C@H]1OCCCC[C@H](C)Oc2ccc(NC(=O)Nc3ccc(C(F)(F)F)cc3)cc2C(=O)N([C@@H](C)CO)C[C@H]1C,inactive
18,C[C@H]1CN([C@@H](C)CO)C(=O)Cc2cc(NC(=O)Nc3ccc(F)cc3)ccc2O[C@@H]1CN(C)Cc1ccc(C(=O)Nc2ccccc2N)cc1,inactive
19,C[C@H](CO)N1C[C@H](C)[C@H](CN(C)S(=O)(=O)c2ccc(F)cc2)OCCCC[C@H](C)Oc2ccc(NS(=O)(=O)c3cn(C)cn3)cc2C1=O,inactive
20,C[C@@H]1CCCCO[C@@H](CN(C)C(=O)Nc2cccc3ccccc23)[C@H](C)CN([C@H](C)CO)C(=O)c2cc(NS(=O)(=O)c3cn(C)cn3)ccc2O1,inactive
